Test results taken from PubChem BioAssay (NCI).
This is part of a sample that, as a whole, favours compounds with a hit. Of some 83,000 tested, about 20% had one in any assay.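 Each cell line was grown in a 96-well plate and treated with one concentration of compound for 48 hours. Values below 10 were considered active.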 Calls of active or inactive are those of the source.

Key:
Assay in all cases: NCI-60 one-dose screen, 48 h (100 = growth as untreated, 0 = no growth, -100 = all killed)
Conditions in all cases: 10 µM unless noted
[1] = test system: HCT-15 colon
[2] = test system: HT29 colon
[3] = test system: SNB-75 CNS
[4] = test system: SNB-19 CNS
[5] = test system: U251 CNS
[6] = test system: PC-3 prostate
[7] = test system: SK-MEL-5 melanoma
[8] = test system: UACC-62 melanoma
[9] = test system: LOX IMVI melanoma
[10] = test system: SK-MEL-28 melanoma

Measured: growth

O=c1c2cc(-c3ccc(F)cc3F)ccc2n(Nc2ccccc2)c(=O)n1-c1cccc(C(F)(F)F)c1
inactive: [1] 11.4% | [2] 59.3% | [4] 11.5% | [8] 10.9% | [10] 29.5%
active: [3] -8.2% | [5] 9.58% | [6] 1.28% | [7] -53.7% | [9] -4.69%

CC(=C(c1ccc(OCCN2CCCC2)cc1)c1ccc(OCCN2CCCC2)cc1)c1ccc(Cl)cc1
inactive: [3] 45.8%
active: [1] -73% | [2] -59.2% | [4] -48.8% | [5] -75.1% | [6] -26.9% | [7] -94.9% | [8] -64.7% | [9] -86.5% | [10] -82.5%

C/C(CC1(O)C(=O)Nc2ccccc21)=N\O (stereo not given)
inactive: [1] 95.4% | [2] 104% | [3] 92.4% | [4] 103% | [5] 98.8% | [6] 88.6% | [7] 99.9% | [8] 99.7% | [9] 90.4% | [10] 108%

C=C(C=O)[C@@H]1CC[C@]2(C(=O)O)CC[C@]3(C)C(CC[C@@H]4[C@@](C)(CCC#N)[C@H](C(=C)C=O)CC[C@]43C)[C@@H]12 (stereo not given in full)
active: [1] 4.88% | [2] 0.538% | [5] 5.39% | [9] -81.7% | [10] -5.57%
inactive: [3] 59% | [4] 62.7% | [6] 30.3% | [7] 26.3% | [8] 30.9%

CCc1cc2c(cc1Cl)nc1c(=O)[nH]c(=O)nc-1n2CCOCC(C)(C)C
inactive: [1] 58.3% | [2] 58.5% | [3] 97% | [4] 91% | [5] 83.4% | [6] 68% | [7] 39.6% | [8] 76.1% | [9] 71.9% | [10] 97.2%

CC1=C(C)C(=O)C(Nc2cccc(C)c2)=C(Br)C1=O
inactive: [1] 98.4% | [2] 105% | [3] 67.7% | [4] 101% | [5] 101% | [6] 78.5% | [7] 90.5% | [8] 94.4% | [9] 58.1% | [10] 115%

C/C(=C(/C)C1CC1CCNC1CCC(NC(=O)OC(C)(C)C)CC1)c1ccccc1 (stereo not given)
inactive: [1] 42.6% | [2] 11.9% | [3] 60.1% | [4] 91.3% | [5] 61.3% | [6] 63.8% | [7] 45.7% | [8] 83.1% | [9] 10.2% | [10] 35.5%

Cc1cc2nc3c4cc(C#N)ccc4n(CCN(C)C)c3nc2cc1C
active: [1] 2.02% | [2] -44.3% | [3] -8.73% | [4] 5.67% | [5] 2.73% | [6] 4.69% | [7] -89.5% | [8] -60.6% | [9] -55.5% | [10] -50.1%

O=S(=O)(Oc1ccc(-c2cn3ccsc3n2)cc1)c1cccc(C(F)(F)F)c1
inactive: [1] 96.8% | [2] 107% | [3] 102% | [4] 96.4% | [5] 100% | [6] 97.9% | [7] 98.3% | [8] 81.3% | [9] 112% | [10] 99.6%

OCC(Nc1ncnc2ccc(-c3cnc4cnccn34)cc12)c1ccccc1 (stereo not given)
inactive: [1] 92.3% | [2] 83.5% | [3] 85.6% | [4] 70.6% | [5] 88.5% | [6] 79.9% | [7] 37.5% | [8] 74.1% | [9] 85.2% | [10] 97.8%

Cc1ccc(C(=O)Nc2ccc(CNCCN3CCOCC3)c(C(F)(F)F)c2)cc1C#Cc1cnc2cccnn12
inactive: [4] 36.6% | [6] 19.3% | [8] 15.1%
active: [1] 7.26% | [2] 2.36% | [3] -18% | [5] 6.06% | [7] -85.9% | [9] -85.6% | [10] -6.46%

CNC(=O)c1cc(Oc2ccc3c(c2)sc2nc(-c4ccc(N(C)C)cc4)cn23)ccn1
active: [1] 8.11% | [2] -16.1% | [9] 0.0095%
inactive: [3] 17.8% | [4] 25% | [5] 13.5% | [6] 32.4% | [7] 11.9% | [8] 41.4% | [10] 56.8%

C#CCOc1ccccc1C(OC(=O)c1ccccc1)C(=O)NC(C)(C)C(C)(C)C (stereo not given)
inactive: [1] 78.3% | [2] 74.6% | [3] 71.4% | [4] 95.1% | [5] 87.1% | [6] 60.7% | [7] 80.8% | [8] 66.9% | [9] 91.6% | [10] 101%

Brc1cc(-c2cc(-c3ccc4c(c3)OC=CO4)[nH]n2)cs1
inactive: [1] 51% | [2] 90% | [3] 83.5% | [4] 84.1% | [5] 81.3% | [6] 97.3% | [7] 87.5% | [8] 76.9% | [9] 80% | [10] 94.2%

N#Cc1cccc(-c2cc(-c3ccc4c(c3)OCCO4)[nH]n2)c1
inactive: [1] 23.2% | [2] 11.2% | [3] 10.6% | [4] 36.6% | [5] 30.2% | [6] 39.7% | [7] 12.1% | [8] 41.7% | [9] 46% | [10] 55.9%

N#C/C(=C\c1ccc(-c2ccc(Cl)c(Cl)c2)o1)C(=O)Nc1ncc(Cc2ccc(Cl)cc2)s1
inactive: [1] 13.5% | [2] 27.9% | [4] 37.8% | [6] 36.7% | [7] 80.4% | [8] 48.6% | [10] 18.2%
active: [3] 7.13% | [5] 3.74% | [9] -79.8%

CCOc1cccc(/C(N)=N/C(N)=N/c2nc3ccccc3s2)c1
inactive: [1] 49.9% | [2] 106% | [3] 87.9% | [4] 87.8% | [5] 58.3% | [6] 46.4% | [7] 92.2% | [8] 81.4% | [9] 13.2% | [10] 105%

O=C1CSC(c2cn(-c3ccccc3)nc2-c2ccc(Cl)cc2)N1c1ccccc1 (stereo not given)
inactive: [1] 101% | [2] 106% | [3] 99.9% | [4] 112% | [5] 106% | [6] 99.7% | [7] 99.4% | [8] 99% | [9] 100% | [10] 118%

Cc1ccc2c(n1)C(=O)C(Cl)=C(Nc1ccccc1C(=O)OC(C)(C)C)C2=O
active: [1] -66.2% | [9] -72.5%
inactive: [2] 26.2% | [3] 98.6% | [4] 80.4% | [5] 71.5% | [6] 67.1% | [7] 45.3% | [8] 79% | [10] 34.6%

COc1ccc(/C=N/NC(=O)CSc2nc(-c3cnccn3)cc(-c3cccs3)c2C#N)cc1
active: [2] 8.86%
inactive: [1] 87.3% | [3] 77.3% | [4] 57.8% | [5] 68.1% | [6] 72.9% | [7] 72.5% | [8] 59.4% | [9] 45.7% | [10] 77%

CN(C)c1cccc2c(S(=O)(=O)Nc3cccc(-c4csc(NC(=O)CCCCCN5CCN(CCO)CC5)n4)c3)cccc12
active: [10] -7.14%
inactive: [1] 90.6% | [2] 17% | [3] 80.1% | [4] 87.9% | [5] 70.2% | [6] 72.3% | [7] 79.2% | [8] 94.1% | [9] 12.9%

C#CCOc1ccccc1/C=N/Nc1nc(-c2ccc(Cl)cc2)cs1
inactive: [1] 104% | [2] 106% | [3] 92.5% | [4] 97.9% | [5] 99.2% | [6] 86.5% | [7] 98.3% | [8] 85.7% | [9] 95.1% | [10] 98.1%

CN1CCN(c2ccc(Nc3nc(NCCNC(=O)c4ccccc4)c4sccc4n3)cc2)CC1
active: [2] 4.23% | [9] 5.15%
inactive: [1] 20.7% | [3] 81% | [4] 88.4% | [5] 18.3% | [6] 61.8% | [7] 21.3% | [8] 53% | [10] 59.5%

CN1CCN(Cc2ccc(NC(=O)c3cncc(C#Cc4cnc5ccc(OC6CCOCC6)nn45)c3)cc2C(F)(F)F)CC1
active: [1] -66.4% | [2] -68% | [3] -84.9% | [4] -84% | [5] -82.8% | [6] -49.7% | [7] -95.6% | [8] -70.5% | [9] -93% | [10] -82.5%

O=C(N/N=C/c1cc2ccccc2nc1Cl)c1cc(-c2nc3ccccc3[nH]2)nc2ccccc12
inactive: [1] 82.9% | [2] 90.3% | [3] 83.2% | [4] 95.3% | [5] 92.2% | [6] 81.6% | [7] 81.9% | [8] 75.1% | [9] 88.9% | [10] 99.2%

O=C(CSc1cc[n+](CCCCO)c2ccccc12)n1ccc2ccccc21
inactive: [1] 104% | [2] 103% | [3] 96.1% | [4] 100% | [5] 96.3% | [6] 97.6% | [7] 98.7% | [8] 93.5% | [9] 103% | [10] 110%

CCOC(=O)C1=C(C)NC(C)=C(C(=O)OCc2ccccc2)C1c1cccc(C#N)c1 (stereo not given)
active: [3] -4.08%
inactive: [1] 23% | [2] 11.5% | [4] 41.5% | [5] 41.4% | [6] 33.1% | [7] 54.3% | [8] 33.4% | [9] 35.8% | [10] 51.2%
